The results in this text go back to PubChem BioAssay (Tox21).

Experiment [1] is described as follows: qHTS assay to identify small molecule antagonists of the estrogen related receptor (ERR) signaling pathway from Tox21 library - cell viability counter screen (AID 1224834). Note: nearly all actives have a fitted effect of over 30% in size. Note: potency is the fitted concentration of half-maximal effect. Summed up: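 ERR reporter cells, 2,000 per well, rested 6 h, then exposed to compound in DMSO for 17.5 hours at 37 C. Viability read as fluorescence after 30 min with CellTiter-Fluor.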
Background: qHTS replaces the single test concentration by a dilution series.

The target in experiment [2] is Luciferin 4-monooxygenase (Photinus pyralis) (UniProt P08659). As to the kind of experiment: qHTS assay to identify small molecule inhibitors of firefly luciferase (AID 1224835). For activity change, negative = inhibition: series mostly up to about 120 µM. Note: nearly all actives have a fitted effect of over 25% in size. Note: potency is the fitted concentration of half-maximal effect. The method in brief: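 Inhibition of purified Photinus luciferase is measured by luminescence. Substrate levels (D-luciferin, ATP) sit at their KM values. Each compound is tested in a concentration series.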

A short description of experiment [3]: qHTS assay to identify small molecule agonists of the constitutive androstane receptor (CAR) signaling pathway - cell viability counter screen (AID 1224836). For viability change, negative = cytotoxic: series mostly up to about 92 µM. Note: nearly all actives have a fitted effect of over 45% in size. Note: potency is the fitted concentration of half-maximal effect. The method in brief:
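HepG2 cells stably carrying hCAR and a CYP2B6-2.2kb reporter; 15-concentration compounds plus PK11195 (final 0.75 uM), 23 hr at 37 C/5% CO2. Viability read by CellTiter-Fluor fluorescence.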

A short description of experiment [4]: qHTS assay to identify small molecule antagonists of the constitutive androstane receptor (CAR) signaling pathway - cell viability counter screen (AID 1224837). For activity change, negative = cytotoxicity: series mostly up to about 92 µM. Note: nearly all actives have a fitted effect of over 45% in size. Note: potency is the fitted concentration of half-maximal effect. Summed up: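 HepG2 cells stably carrying hCAR and CYP2B6-2.2kb reporter, stimulated with 50 nM CITCO and compounds at 15 concentrations for 23 h at 37 C. Viability measured by CellTiter-Fluor fluorescence.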

The target in experiment [5] is Nuclear receptor subfamily 1 group I member 3 (Homo sapiens) (UniProt Q14994). Description: qHTS assay to identify small molecule antagonists of the constitutive androstane receptor (CAR) signaling pathway (AID 1224838). Note: nearly all actives have a fitted effect of over 40% in size. Note: potency is the fitted concentration of half-maximal effect. The method in brief:
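HepG2 cells stably carrying hCAR and a CYP2B6-2.2kb luciferase reporter, seeded 4 hrs before compound (15 concentrations). Stimulated with 50 nM CITCO for 24 hr at 37 C. ONE-Glo luminescence read after 30 min at room temperature.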

Experiment [6] has the same target. Description: qHTS assay to identify small molecule agonists of the constitutive androstane receptor (CAR) signaling pathway (AID 1224839). For activation: series mostly up to about 92 µM. Note: nearly all actives have a fitted effect of over 15% in size. Note: potency is the fitted concentration of half-maximal effect. Summed up:
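HepG2 cells stably co-transfected with hCAR and a CYP2B6-2.2kb luciferase reporter; compounds at 15 concentrations with 0.75 uM PK11195 present. After 24 hr at 37 C, luciferase read by ONE-Glo luminescence.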

Experiment [7] in a line: qHTS assay to identify small molecule antagonists of the estrogen related receptor signaling pathway with the pleiotropic PPARgamma coactivator (PGC) from Tox21 10K library - cell viability counter screen (AID 1224840; active = well fitted cell-killing curve with a large enough effect in the repeat runs, not every such curve was filed as active; note: nearly all actives have a fitted effect of over 40% in size; note: potency is the fitted concentration of half-maximal effect). The method in brief: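 PGC/ERR cells (2,000/well) plated 6 h, then compound-treated for 17.5 h at 37 C. Viability measured by CellTiter-Fluor fluorescence after 30 min at 37 C, multiplexed with the pathway assay.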

The target of experiment [8] is Thyrotropin receptor (Homo sapiens) (UniProt P16473). Description: qHTS assay to identify small molecule agonists of the thyroid stimulating hormone receptor (TSHR) signaling pathway (AID 1224843; calls by dose curve; note: nearly all actives have a fitted effect of over 45% in size; note: potency is the fitted concentration of half-maximal effect). The method in brief:
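Screening of the Tox21 10K collection used HEK293 cells engineered with TSHR at 800 cells per well. After a 30-min room-temperature compound exposure, HTRF cAMP reagents were added and fluorescence recorded 1 h later.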

The nature of experiment [9]: qHTS assay to identify small molecule antagonists of the estrogen related receptor signaling pathway with the pleiotropic PPARgamma coactivator (PGC) from Tox21 10K library (AID 1224841; call rule not given here; note: actives are mostly falling curves and most rising ones were filed inactive; nearly all actives have a fitted effect of over 50% in size; note: potency is the fitted concentration of half-maximal effect; for activity, negative = inhibition: series mostly up to about 92 µM). The method in brief:
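PGC/ERR cell line, 2,000 cells/well, pre-incubated 6 hours at 37 C, then exposed to compounds for 18 hours at 37 C; luciferase read with One-Glo luminescence after 30 min at room temperature.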

The nature of experiment [10]: qHTS assay to identify small molecule agonists of the estrogen related receptor signaling pathway with the pleiotropic PPARgamma coactivator (PGC) from Tox21 10K library (AID 1224842). Note: nearly all actives have a fitted effect of over 15% in size. The method in brief: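 Luminescence from One-Glo (30 min, room temperature) measured after PGC/ERR cells had 18 h at 37 C with pinned compound (23 nL in DMSO). Cells had been seeded at 2,000 per well and pre-incubated 6 h.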

“And” between values parts separate entries of the source, which are not always exact repeats. Equal entries are not always repeated. Results filed as inconclusive are left out. The source holds several records for some structures; these can differ, active in one and inactive in another. The source made the active and inactive calls. Unless noted, calls come from the whole dose curve; as a rule, active = well fitted curve in the direction sought with a large enough effect in the repeat runs; inconclusive = weak or mixed curves; inactive = no such curve, though single readings can be large; an effect the other way counts as inactive or inconclusive.
% is set by controls: 0 for no effect and ±100 for the full control effect.

Chain of Thyrotropin receptor (Homo sapiens) (P16473 whole entry, looked up): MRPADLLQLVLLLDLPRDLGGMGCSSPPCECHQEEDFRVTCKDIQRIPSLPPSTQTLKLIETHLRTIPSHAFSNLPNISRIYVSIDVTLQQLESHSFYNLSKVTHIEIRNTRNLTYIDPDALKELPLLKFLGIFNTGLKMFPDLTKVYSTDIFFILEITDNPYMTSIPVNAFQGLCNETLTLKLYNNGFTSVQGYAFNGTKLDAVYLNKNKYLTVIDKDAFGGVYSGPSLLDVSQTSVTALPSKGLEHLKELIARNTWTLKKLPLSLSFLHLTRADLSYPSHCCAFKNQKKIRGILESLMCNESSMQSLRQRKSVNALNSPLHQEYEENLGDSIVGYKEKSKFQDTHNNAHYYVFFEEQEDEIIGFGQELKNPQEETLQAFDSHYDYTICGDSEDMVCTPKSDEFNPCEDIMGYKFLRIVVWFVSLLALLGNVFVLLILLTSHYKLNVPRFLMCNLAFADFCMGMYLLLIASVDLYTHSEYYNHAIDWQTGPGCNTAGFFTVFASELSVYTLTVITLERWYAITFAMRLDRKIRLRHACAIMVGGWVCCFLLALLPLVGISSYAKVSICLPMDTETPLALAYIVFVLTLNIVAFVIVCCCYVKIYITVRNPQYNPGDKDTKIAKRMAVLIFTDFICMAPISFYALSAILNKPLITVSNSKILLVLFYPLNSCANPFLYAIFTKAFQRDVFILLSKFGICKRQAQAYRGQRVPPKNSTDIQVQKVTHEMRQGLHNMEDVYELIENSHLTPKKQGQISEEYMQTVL
Chain of Luciferin 4-monooxygenase (Photinus pyralis) (P08659 whole entry, looked up): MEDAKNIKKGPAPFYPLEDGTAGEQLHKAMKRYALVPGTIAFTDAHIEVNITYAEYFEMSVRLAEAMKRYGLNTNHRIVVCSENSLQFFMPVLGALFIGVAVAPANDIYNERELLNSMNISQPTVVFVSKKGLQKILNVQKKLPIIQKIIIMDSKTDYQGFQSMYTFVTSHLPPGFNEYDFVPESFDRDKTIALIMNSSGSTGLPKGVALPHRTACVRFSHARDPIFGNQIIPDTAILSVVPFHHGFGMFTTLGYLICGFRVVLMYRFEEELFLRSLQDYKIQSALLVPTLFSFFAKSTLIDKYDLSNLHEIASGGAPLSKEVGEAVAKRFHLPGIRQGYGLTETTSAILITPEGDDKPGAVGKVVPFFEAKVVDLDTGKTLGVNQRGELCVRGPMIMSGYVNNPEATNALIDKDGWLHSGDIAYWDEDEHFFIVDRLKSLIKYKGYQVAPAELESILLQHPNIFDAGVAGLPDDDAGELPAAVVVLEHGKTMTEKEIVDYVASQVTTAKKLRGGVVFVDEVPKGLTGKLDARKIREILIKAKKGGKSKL
Chain of Nuclear receptor subfamily 1 group I member 3 (Homo sapiens) (Q14994 whole entry, looked up): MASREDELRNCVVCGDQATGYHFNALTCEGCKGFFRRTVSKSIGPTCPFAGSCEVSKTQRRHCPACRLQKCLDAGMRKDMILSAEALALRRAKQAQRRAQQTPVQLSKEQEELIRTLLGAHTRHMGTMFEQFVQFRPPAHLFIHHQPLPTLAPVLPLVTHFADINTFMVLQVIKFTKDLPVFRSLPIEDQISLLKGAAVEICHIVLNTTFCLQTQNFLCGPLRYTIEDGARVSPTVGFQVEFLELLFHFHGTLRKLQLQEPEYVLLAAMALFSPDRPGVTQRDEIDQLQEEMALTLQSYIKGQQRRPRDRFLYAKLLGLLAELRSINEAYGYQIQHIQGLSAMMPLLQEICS

As to `CCCN(CCC)c1c([N+](=O)[O-])cc(C(C)C)cc1[N+](=O)[O-]`, the Potency entry in experiment [1], in [2], in experiment [3], in [4] and in experiment [7] was “inactive” each time. Besides, the Potency result was “inactive and 1 nM (active)” in experiment [5]; 33.6 µM (active) and inactive in experiment [6]; 6.71 µM (active) and 12.2 µM (active) in experiment [8].

On to `CCCC[P+](CC)(CCCC)CCCC` (tested in a mixture with another compound), for which the Potency entry in experiment [1], in experiment [2], in experiment [3], in experiment [4], in experiment [7] and in experiment [8] was “inactive” each time.

As for `C[C@@H]1C[C@@H]([C@H](O)CC2CC(=O)NC(=O)C2)C(=O)[C@@H](C)C1`, the Potency in experiment [1] is 430 nM (active) and 154 nM (active) and 266 nM (active); in experiment [3], 969 nM (active); in experiment [4], 765 nM (active) and 611 nM (active); in [9], 682 nM (active) and 433 nM (active) and 531 nM (active). The Potency entry in experiment [2], in experiment [7], in experiment [10] and in experiment [8] was “inactive” in each case.

With `COC(=O)C1(O)c2ccccc2-c2ccccc21`, the Potency entry in experiment [1], in [2], in [3], in experiment [4], in experiment [7] and in [8] was “inactive” each time.

Take `CCCCCCCCP(=O)(O)O`: the Potency result in experiment [1], in experiment [2], in experiment [3], in [4], in experiment [7] and in [8] was “inactive” in each case.

Consider `CCCCCCCCn1sccc1=O`, for which the Potency in experiment [1] was 27.4 µM (active) and 16.1 µM (active); in [2] it was 35.7 µM (active) and 41.8 µM (active); in experiment [3] it was 61.3 µM (active) and 25.5 µM (active); in [4], 30.7 µM (active) and 5.71 µM (active); in experiment [7], 30.7 µM (active) and 11.4 µM (active); in [9], 30.7 µM (active). For the same compound, in experiment [10], the Potency result is “inactive”.

Take `OCC1CO1` (stereo not drawn): the Potency result in experiment [1], in experiment [2], in experiment [3], in [4] and in experiment [7] was “inactive” in each case.

In the case of `CC(C)[C@@H](C(=O)O[C@@H](C#N)c1cccc(Oc2ccccc2)c1)c1ccc(Cl)cc1`, the Potency entry in experiment [1], in experiment [2], in experiment [3], in experiment [4] and in experiment [7] was “inactive” throughout. Further, the Potency in [6] is 19.6 µM (active) and inactive.

With `CCN(C(C)=O)c1cccc(-c2ccnc3c(C#N)cnn23)c1`, the Potency entry in experiment [1], in experiment [2], in experiment [3], in experiment [4], in experiment [7] and in experiment [8] was “inactive” throughout.

As for `CN(C)C(=O)Nc1cccc(OC(=O)NC(C)(C)C)c1`, the Potency result in experiment [1], in [2], in [3], in experiment [4], in [7] and in experiment [9] was “inactive” throughout. The Potency result in experiment [10] and in [8] was “inactive” throughout.

Turning to `CC(=O)OC(c1ccccc1)C(Cl)(Cl)Cl` (stereo not drawn), the Potency result in experiment [1], in experiment [2], in experiment [3], in [4], in experiment [7] and in experiment [8] was “inactive” throughout.

Take `CCOP(=O)(SC(C)CC)N1CCSC1=O` (stereo not drawn): the Potency entry in [1], in experiment [2], in [3], in [4], in experiment [6] and in experiment [7] was “inactive” throughout. Besides, the Potency result in [8] is “inactive”.

Regarding `CC(CC(C(N)=O)(c1ccccc1)c1ccccc1)N(C)C` (stereo not drawn), the Potency result in experiment [1], in [2], in experiment [3], in experiment [4], in experiment [7] and in [8] was “inactive” each time.

For the compound `NNCCO`, the Potency result in experiment [1], in experiment [2], in [3], in experiment [4], in experiment [7] and in experiment [9] was “inactive” throughout. Moreover, the Potency result in [10] and in experiment [8] was “inactive” each time.

In the case of `CCCC[N+]1(C)[C@@H]2CC(OC(=O)[C@H](CO)c3ccccc3)C[C@H]1[C@@H]1O[C@@H]12` (stereo partly drawn), the Potency result in experiment [1], in experiment [2], in experiment [3], in experiment [4], in experiment [6] and in experiment [7] was “inactive” each time. The Potency result in experiment [8] is “inactive”.

`O=C1NC(=O)C(=O)C(=O)N1`: the Potency entry in experiment [1], in experiment [2], in [3], in [4], in experiment [7] and in [8] was “inactive” each time.

As for `CCCCCl`, the Potency entry in experiment [1], in experiment [2], in [3], in experiment [4], in experiment [7] and in experiment [9] was “inactive” each time. For the same compound, the Potency entry in experiment [10] and in experiment [8] was “inactive” throughout.

For the compound `CN(C)N`, the Potency entry in [1], in experiment [2], in experiment [3], in experiment [4], in experiment [7] and in experiment [8] was “inactive” in each case.

As for `C1CCNCC1`, the Potency entry in experiment [1], in [2], in [3], in [4], in experiment [7] and in experiment [8] was “inactive” throughout.

Turning to `OC[P+](CO)(CO)CO`, the Potency result in [1], in experiment [2], in [3], in [4], in experiment [5] and in experiment [7] was “inactive” throughout. Further, in [8], the Potency result was “inactive”.

On to `CCCBr`, for which the Potency entry in experiment [1], in experiment [2], in experiment [3], in experiment [4], in [7] and in experiment [8] was “inactive” throughout.

As for `C[N+]1(CCF)[C@@H]2CC[C@H]1CC(OC(=O)C(O)(c1ccccc1)c1ccccc1)C2` (stereo partly drawn), the Potency result in experiment [1], in experiment [2], in [3], in [4], in [6] and in experiment [7] was “inactive” each time. Further, in experiment [8], the Potency result is “inactive”.

As to `CC1(C)[C@H](C(=O)O[C@H](C#N)c2cccc(Oc3ccccc3)c2)[C@@H]1C=C(Br)Br`, the Potency entry in experiment [1], in experiment [2], in experiment [3], in experiment [4], in experiment [7] and in experiment [9] was “inactive” throughout. In addition, the Potency result in experiment [10] was “inactive”.

Regarding `O=C(CCl)CCl`, the Potency entry in experiment [1], in experiment [2], in experiment [3], in [4], in experiment [7] and in experiment [8] was “inactive” in each case.

In the case of `O=[N+]([O-])O[C@H]1CO[C@H]2[C@@H]1OC[C@H]2O[N+](=O)[O-]`, the Potency result in [1], in [2], in experiment [3], in experiment [4], in [7] and in experiment [9] was “inactive” each time. Moreover, the Potency result in experiment [10] and in experiment [8] was “inactive” in each case.

As to `CCCC1CCCCN1` (stereo not drawn), the Potency entry in experiment [1], in [2], in [3], in [4], in experiment [6] and in experiment [7] was “inactive” throughout. The Potency entry in experiment [8] was “inactive”.

Regarding `Cc1cccc(C)c1NC1=NCCCS1`, the Potency entry in experiment [1], in experiment [2], in [3], in experiment [4], in [7] and in experiment [8] was “inactive” throughout.

For `C[N+](C)(C)CC1CO1` (stereo not drawn), the Potency entry in experiment [1], in [2], in [3], in [4], in [7] and in experiment [8] was “inactive” in each case.

With `O=C(NC(=O)c1cc(F)c(F)cc1Cl)Nc1cc(F)ccc1N1CCC(C(=O)O)CC1`, the Potency result in [1], in [2], in experiment [3], in experiment [4], in experiment [7] and in experiment [8] was “inactive” throughout.

As for `C=CCc1ccccc1O`, the Potency entry in [1], in experiment [2], in [3], in experiment [4], in experiment [7] and in experiment [9] was “inactive” throughout. Moreover, in [10], the Potency entry was “inactive”.

For the compound `Cc1ccc(N)c(C)c1`, the Potency entry in experiment [1], in experiment [2], in [3], in experiment [4] and in experiment [7] was “inactive” each time.

In the case of `NC(=S)c1c(Cl)cccc1Cl`, the Potency result in experiment [1], in [2], in experiment [3], in experiment [4], in [7] and in experiment [8] was “inactive” each time.

Regarding `CCCC[N+](CCCC)(CCCC)CCCC`, the Potency result in experiment [1], in experiment [2], in [3], in experiment [4], in experiment [7] and in experiment [10] was “inactive” each time.

`CCCCCCCCCCCCN=C(N)N`: the viability change, negative = cytotoxic in experiment [1] was 1.13% [at 3.27 µM] (inactive); in experiment [3], 0.263% [at 3.27 µM] (inactive); in experiment [7], 2.19% [at 3.27 µM] (inactive). The activity change, negative = inhibition in experiment [2] was 0.224% [at 4.07 µM] (inactive). The activity change, negative = cytotoxicity in [4] was -5.88% [at 3.26 µM] (inactive). Besides, the activity, negative = inhibition in experiment [5] was 9.02% [at 3.26 µM] (inactive). Further, the activation in experiment [8] was 5.05% [at 3.27 µM] (inactive).
